Data from PubChem BioAssay (NCATS).
Activity calls are given as the source filed them.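 How the source made its calls: active means compounds whose dose series gives a full or clear partial fitted curve of increased nuclear translocation; inconclusive means weak partial curve or effect only at the top dose; inactive means no dose-dependent translocation response.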

Target: Glucocorticoid receptor (Homo sapiens) (UniProt P04150)
Experiment: GR-GFP Redistribution (AID 450)
Conditions: U2OS GR-GFP nuclear translocation, laser cytometry, 2 h
Potency means the concentration at half of the fitted maximal effect.

Sequence of Glucocorticoid receptor (Homo sapiens) (P04150 whole entry, looked up): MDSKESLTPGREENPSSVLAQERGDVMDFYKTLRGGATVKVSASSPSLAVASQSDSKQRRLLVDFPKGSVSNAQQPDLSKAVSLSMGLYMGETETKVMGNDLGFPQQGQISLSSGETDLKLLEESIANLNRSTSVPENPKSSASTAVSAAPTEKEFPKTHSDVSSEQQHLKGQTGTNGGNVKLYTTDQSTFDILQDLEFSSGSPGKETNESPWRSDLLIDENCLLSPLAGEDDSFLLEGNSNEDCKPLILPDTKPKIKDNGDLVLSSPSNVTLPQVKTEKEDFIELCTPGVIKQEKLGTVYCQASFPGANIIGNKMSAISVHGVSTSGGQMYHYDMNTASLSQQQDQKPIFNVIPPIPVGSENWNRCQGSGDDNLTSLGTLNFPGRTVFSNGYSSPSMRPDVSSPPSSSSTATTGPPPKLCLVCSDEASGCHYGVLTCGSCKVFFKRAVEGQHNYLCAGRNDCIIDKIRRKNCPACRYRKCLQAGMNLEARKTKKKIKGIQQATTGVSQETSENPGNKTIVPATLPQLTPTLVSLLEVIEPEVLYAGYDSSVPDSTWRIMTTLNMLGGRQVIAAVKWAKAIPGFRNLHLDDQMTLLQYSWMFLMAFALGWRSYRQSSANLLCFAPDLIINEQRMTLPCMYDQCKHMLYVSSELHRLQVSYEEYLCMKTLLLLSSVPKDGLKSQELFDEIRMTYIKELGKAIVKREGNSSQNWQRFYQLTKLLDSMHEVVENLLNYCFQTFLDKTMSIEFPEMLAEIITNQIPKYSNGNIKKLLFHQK

Potency, inactive:
COCCNc1nc(-c2ccccc2C(F)(F)F)nc2ccccc12 > 46 µM
COc1ccc(-n2c(=O)c(-c3cc(F)cc(F)c3)nc3cnc(N4CCNCC4)nc32)cc1 > 9.22 µM
Oc1cc2c(c(Cl)c1O)CCNC[C@H]2c1ccccc1 > 46 µM
COc1ccc(Oc2ncc3nc(-c4cccs4)c(=O)n(Cc4cccs4)c3n2)cc1 > 9.22 µM
O=c1c(-c2cccs2)nc2cnc(Oc3cccc(Cl)c3)nc2n1C[C@H]1CCCO1 > 9.22 µM
COc1cccc(Nc2ncc3nc(-c4ccc(F)cc4)c(=O)n(C[C@H]4CCCO4)c3n2)c1 > 9.22 µM
O=c1c(-c2ccc(Cl)cc2)nc2cnc(N3CCOCC3)nc2n1C1CC1 > 9.22 µM
CN(C)c1ncc2nc(-c3ccccc3)c(=O)n(C3CC3)c2n1 > 9.22 µM
O=c1c(-c2ccc(Cl)cc2)nc2cncnc2n1Cc1ccc(F)cc1 > 9.22 µM
COc1cccc(Cn2c(=O)c(C)nc3cnc(OCc4ccccc4)nc32)c1 > 9.22 µM
COc1ncc2nc(CCc3ccccc3)c(=O)n(CCC#N)c2n1 > 9.22 µM
CCNc1ncc2nc(-c3cc(F)cc(F)c3)c(=O)n(-c3ccc(OC)cc3)c2n1 > 9.22 µM
COc1ccc(Oc2ncc3ncc(=O)n(CCc4ccccc4)c3n2)cc1 > 9.22 µM
COc1cccc(Cn2c(=O)c(CCc3ccccc3)nc3cnc(OC)nc32)c1 > 9.22 µM
CCNc1ncc2nc(-c3cc(F)cc(F)c3)c(=O)n(-c3ccccc3)c2n1 > 9.22 µM
CCNc1ncc2nc(-c3ccccc3)c(=O)n(CCc3ccccc3)c2n1 > 9.22 µM
COc1ccc(Oc2ncc3nc(-c4ccccc4)c(=O)n(Cc4cccs4)c3n2)cc1 > 9.22 µM
O=c1c(-c2cccs2)nc2cncnc2n1C1CC1 > 9.22 µM
COc1ccccc1-c1nc(N(C)Cc2ccco2)c2ccccc2n1 > 46 µM
COCCn1c(=O)c(-c2cccs2)nc2cnc(Oc3cccc(Cl)c3)nc21 > 9.22 µM
COc1ccccc1CNc1nc(-c2ccc(N(C)C)cc2)nc2ccccc12 > 46 µM
CCNc1ncc2nc(-c3cccc(C#N)c3)c(=O)n(C)c2n1 > 9.22 µM
O=c1c(-c2ccc(Cl)cc2)nc2cnc(N3CCNCC3)nc2n1Cc1ccc(F)cc1 > 9.22 µM
COc1ncc2nc(-c3ccc(Cl)cc3)c(=O)n(CCc3ccccc3)c2n1 > 9.22 µM
O=c1cnc2cnc(Nc3ccccc3)nc2n1C[C@H]1CCCO1 > 9.22 µM
